{
  "source": "the supplement of paper PMC7530171",
  "note": "Counter-ions that a name gives are not always drawn. ± gives the standard deviation.",
  "data": [
    {"tested_on": "THP-1", "test": "THP-1 cell loss relative to DMSO control; higher = more host cell loss (toxicity); extreme values may be limits of the assay", "details": "10 µM; 4 days; infection: M. tuberculosis H37Rv", "protocol": "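OICR kinase inhibitor library screened in duplicate at 10 uM against M. tuberculosis-infected THP-1 macrophages, 4 days at 37 C. THP-1 cell loss (cytotoxicity or loss of adherence) was quantified from Hoechst-stained nuclei counts by high-content imaging and normalised to the 1% DMSO control; 100 = complete loss of host cells.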", "units": {"THP-1 cell loss": "%"}, "values": [
      {"compound": "CC(=O)Nc1cccc(-n2c(=O)n(C3CC3)c(=O)c3c(Nc4ccc(I)cc4F)n(C)c(=O)c(C)c32)c1", "THP-1 cell loss": 100},
      {"compound": "Oc1ccc(Nc2nc(-c3ccc(Cl)cc3)cs2)cc1", "note": "[2-(p-Hydroxyanilino)-4-(p-chlorophenyl) thiazole]", "THP-1 cell loss": 100},
      {"compound": "COc1cc(F)c(F)c(Nc2ccc(I)cc2F)c1NS(=O)(=O)C1(C[C@H](O)CO)CC1", "THP-1 cell loss": "84.9 ± 1"},
      {"compound": "O=C(NOCC1CC1)c1cc(Br)c(F)c(F)c1Nc1ccc(I)cc1Cl", "THP-1 cell loss": "55.1 ± 9.2"},
      {"compound": "O=Nc1c(-c2c(O)[nH]c3cc(Br)ccc23)[nH]c2ccccc12", "note": "[6-bromoindirubin-3'-oxime]", "THP-1 cell loss": 100},
      {"compound": "COc1cc(Nc2ncc3c(n2)-c2ccc(Cl)cc2C(c2c(F)cccc2OC)=NC3)ccc1C(=O)O", "THP-1 cell loss": "8.63 ± 10"},
      {"compound": "CN1CCC(CNc2ccc3ncc(-c4cccc(OC(F)(F)F)c4)n3n2)CC1", "THP-1 cell loss": "55.8 ± 30"},
      {"compound": "O=C(NCCCNc1nc(Nc2cccc(NC(=O)N3CCCC3)c2)ncc1I)c1cccs1", "THP-1 cell loss": 100},
      {"compound": "Cn1cc(C2=C(c3cn(CCCSC(=N)N)c4ccccc34)C(=O)NC2=O)c2ccccc21", "note": "[Ro-31-8220 mesylate]", "THP-1 cell loss": 100},
      {"compound": "O=S(=O)(NCCNC/C=C/c1ccc(Br)cc1)c1cccc2cnccc12", "note": "[H 89 dihydrochloride]", "THP-1 cell loss": "10 ± 2.1"},
      {"compound": "O=[N+]([O-])c1ccc(-c2nc(-c3ccc(F)cc3)c(-c3ccncc3)[nH]2)cc1", "THP-1 cell loss": "17 ± 3.5"},
      {"compound": "CN(C)c1ccc(/C=C2/C(=O)Nc3ccccc32)cc1", "THP-1 cell loss": "20.5 ± 18"},
      {"compound": "Cc1ncc(-c2ccnc(Nc3ccc(S(C)(=O)=O)cc3)n2)n1C(C)C", "THP-1 cell loss": 100},
      {"compound": "CCn1c(-c2nonc2N)nc2cnc(Oc3cccc(NC(=O)c4ccc(OCCN5CCOCC5)cc4)c3)cc21", "THP-1 cell loss": "83.5 ± 23"},
      {"compound": "CCc1cncnc1N1CCN(Cc2nc3ccc(C(F)(F)F)cc3[nH]2)CC1", "THP-1 cell loss": "92.6 ± 10"},
      {"compound": "Oc1c2ccccc2c2c3c(cccc13)N=N2", "THP-1 cell loss": "19.8 ± 16"},
      {"compound": "CN(C)CC(C)(C)CNc1nn2c(-c3ccccc3)nnc2cc1C1CCC1", "THP-1 cell loss": "18.4 ± 1.3"},
      {"compound": "COc1cc2ncnc(Nc3cccc(Br)c3)c2cc1OC", "THP-1 cell loss": "72.7 ± 4"},
      {"compound": "O=C1NC(=O)/C(=C/c2ccc3c(c2)OC(F)(F)O3)S1", "THP-1 cell loss": "7.44 ± 3.3"},
      {"compound": "CC1(C)CNc2cc(NC(=O)c3cccnc3NCc3ccncc3)ccc21", "note": "[Motesanib diphosphate salt]", "THP-1 cell loss": "4.91 ± 6.9"},
      {"compound": "COc1cc(OC)c(/C=C/S(=O)(=O)Cc2ccc(OC)c(NCC(=O)O)c2)c(OC)c1", "THP-1 cell loss": "44.7 ± 2.4"},
      {"compound": "NC(=O)Nc1cc(-c2cccc(F)c2)sc1C(=O)N[C@H]1CCCNC1", "note": "[AZD-7762 hydrochloride]", "THP-1 cell loss": 100},
      {"compound": "O=C1NC(=O)C(c2ccccc2[N+](=O)[O-])=C1Nc1ccc(O)c(Cl)c1", "THP-1 cell loss": "3.73 ± 5.3"},
      {"compound": "COc1ccc(C(=O)Nc2sc3c(c2C(N)=O)CCCC3)cc1OC", "THP-1 cell loss": 100},
      {"compound": "Nc1nccc(Oc2ccc(NC(=O)c3c[nH]cc(-c4ccc(F)cc4)c3=O)cc2F)c1Cl", "THP-1 cell loss": "48.1 ± 23"},
      {"compound": "O=S(=O)(c1cccc2cnccc12)N1CCCNCC1", "note": "[Fasudil HCl]", "THP-1 cell loss": "0.204 ± 0.29"},
      {"compound": "COc1ccc(-c2cc3nccn3c(Nc3ncccc3C(N)=O)n2)cc1OC", "note": "[BAY 61-3606 hydrochloride]", "THP-1 cell loss": 100},
      {"compound": "Cn1cnc2c(F)c(Nc3ccc(Br)cc3Cl)c(C(=O)NOCCO)cc21", "THP-1 cell loss": "82.3 ± 9.6"},
      {"compound": "Cc1nc2sccn2c(=O)c1CCN1CCC(=C(c2ccccc2)c2ccc(F)cc2)CC1", "THP-1 cell loss": 0},
      {"compound": "Cn1cc(-c2cnc3ccc4ccc(CS(=O)(=O)NCc5ccccn5)cc4c(=O)c3c2)cn1", "THP-1 cell loss": "52.3 ± 67"},
      {"compound": "CN(C)CCOc1cc(-c2cn[nH]c2)ccc1NC(=O)C1COc2ccccc2O1", "note": "(stereo not given)", "THP-1 cell loss": 0},
      {"compound": "CNS(=O)(=O)Nc1nccc(Cc2c(C)c3ccc(Oc4ncccn4)cc3oc2=O)c1F", "THP-1 cell loss": 100},
      {"compound": "CCCS(=O)(=O)Nc1ccc(F)c(C(=O)c2c[nH]c3ncc(-c4ccc(Cl)cc4)cc23)c1F", "THP-1 cell loss": 100},
      {"compound": "CC(C)CCN1c2nc(Nc3cc(F)c(O)c(F)c3)ncc2N(C)C(=O)C1C", "note": "(stereo not given)", "THP-1 cell loss": "56.5 ± 6.2"},
      {"compound": "Cc1ccccc1-n1c(Cn2nc(-c3cccc(O)c3)c3c(N)ncnc32)nc2cccc(C)c2c1=O", "THP-1 cell loss": "43.9 ± 23"}
    ]}
  ]
}
